Source: PubChem BioAssay AID1159580 (chemical genetic matrix, 2015)
Among all 5,500 compounds or so, about 2,000 (36%) were called active. Another 18% or so got no clear call; they are omitted. Rule as the data show it: active = normalized growth mostly below about 0.91 (no sharp cut-off); inconclusive = no clear call, values can overlap the other calls; inactive = mostly above about 0.92. The list shows a part of the results.

Experiment: chemical genetic growth profiling, strain panel (AID 1159580);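 also: tested at 20 µM; growth read once vehicle control cultures reached saturation at 30 °C; 1 = growth at the plate median or of vehicle wells; lower values mean less growth of the strain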
Details: S. cerevisiae deletion strains, growth OD

Measured: normalized growth

FC(F)(F)C(Cl)Br (configuration not stated)
inactive: locus YAL021C, strain ccr4, stronger effect = lower value 1.02 | locus YAL026C, strain drs2, stronger effect = lower value 1.03 | locus YAL030W, strain snc1, stronger effect = lower value 1.02 | locus YBL061C, strain skt5, stronger effect = lower value 1.02 | locus YBR009C, strain hhf1, stronger effect = lower value 1.04 | locus YBR023C, strain chs3, stronger effect = lower value 1.03 | locus YBR171W, strain sec66, stronger effect = lower value 1.05 | locus YBR231C, strain swc5, stronger effect = lower value 1.03 | locus YBR279W, strain paf1, stronger effect = lower value 1.03 | locus YCL011C, strain gbp2, stronger effect = lower value 1.03 | locus YCL016C, strain dcc1, stronger effect = lower value 1.02 | locus YCL061C, strain MRC1, stronger effect = lower value 1.02 | locus YCL069W, strain vba3, stronger effect = lower value 1.02 | locus YCR088W, strain abp1, stronger effect = lower value 1.02 | locus YDL005C, strain med2, stronger effect = lower value 1.03 | locus YDL040C, strain nat1, stronger effect = lower value 1.02 | locus YDR001C, strain nth1, stronger effect = lower value 1.01 | locus YDR069C, strain doa4, stronger effect = lower value 1.02 | locus YDR137W, strain rgp1, stronger effect = lower value 1.07 | locus YDR159W, strain sac3, stronger effect = lower value 1.04 | locus YDR195W, strain ref2 1.05 | locus YDR297W, strain sur2, stronger effect = lower value 1.01 | locus YDR334W, strain swr1, stronger effect = lower value 1.02 | locus YDR335W, strain msn5, stronger effect = lower value 1.02 | locus YDR392W, strain spt3, stronger effect = lower value 1.01 | locus YEL003W, strain gim4, stronger effect = lower value 1.02 | locus YEL037C, strain rad23, stronger effect = lower value 0.997 | locus YEL061C, strain CIN8 (second series), stronger effect = lower value 1.02 | locus YER015W, strain faa2, stronger effect = lower value 1.02 | locus YER016W, strain bim1, stronger effect = lower value 1.04 | locus YER111C, strain swi4, stronger effect = lower value 1.03 | locus YER155C, strain BEM2 (second series), stronger effect = lower value 1.02 | locus YFR010W, strain ubp6, stronger effect = lower value 1.03 | locus YGL167C, strain pmr1, stronger effect = lower value 1.04 | locus YGL173C, strain kem1, stronger effect = lower value 1.02 | locus YGL227W, strain vid30, stronger effect = lower value 1.04 | locus YGL240W, strain doc1, stronger effect = lower value 1.02 | locus YGL253W, strain hxk2, stronger effect = lower value 1.02 | locus YHR013C, strain ard1, stronger effect = lower value 1.02 | locus YHR027C, strain rpn1, stronger effect = lower value 1.03 | locus YHR142W, strain chs7, stronger effect = lower value 1.03 | locus YJL092W, strain hpr5, stronger effect = lower value 1.01 | locus YJL095W, strain BCK1 (second series), stronger effect = lower value 1.01 | locus YJL115W, strain asf1, stronger effect = lower value 1.01 | locus YJL129C, strain trk1, stronger effect = lower value 1.06 | locus YJL154C, strain vps35, stronger effect = lower value 1.02 | locus YJL164C, strain tpk1, stronger effect = lower value 1.02 | locus YJL166W, strain qcr8, stronger effect = lower value 1.03 | locus YJL187C, strain SWE1, stronger effect = lower value 1.03 | locus YKL160W, strain elf1, stronger effect = lower value 1.02 | locus YKR026C, strain gcn3, stronger effect = lower value 1 | locus YKR091W, strain srl3, stronger effect = lower value 1.02 | locus YLL001W, strain dnm1, stronger effect = lower value 1.01 | locus YLL026W, stronger effect = lower value 1.02 | locus YLL041C, strain sdh2, stronger effect = lower value 1.02 | locus YLR027C, strain aat2, stronger effect = lower value 1.02 | locus YLR221C, strain rsa3, stronger effect = lower value 1.02 | locus YLR258W, strain gsy2, stronger effect = lower value 1.02 | locus YLR262C, strain YPT6 (second series), stronger effect = lower value 1.04 | locus YLR320W, strain mms22, stronger effect = lower value 1.03 | locus YLR342W, strain FKS1, stronger effect = lower value 1.02 | locus YLR357W, strain rsc2, stronger effect = lower value 1.07 | locus YLR370C, strain arc18, stronger effect = lower value 1.03 | locus YLR384C, strain iki3, stronger effect = lower value 1.02 | locus YML120C, strain ndi1, stronger effect = lower value 1.03 | locus YMR058W, strain fet3, stronger effect = lower value 1.02 | locus YMR125W, strain sto1, stronger effect = lower value 1.02 | locus YMR129W, stronger effect = lower value 1.03 | locus YMR205C, strain PFK2, stronger effect = lower value 1.03 | locus YMR231W, strain pep5, stronger effect = lower value 1.02 | locus YNL071W, strain lat1, stronger effect = lower value 1.03 | locus YNL209W, strain ssb2, stronger effect = lower value 1.02 | locus YNL248C, strain rpa49, stronger effect = lower value 1.03 | locus YNL322C, strain KRE1 (second series), stronger effect = lower value 1.02 | locus YNR049C, strain mso1, stronger effect = lower value 1.02 | locus YOR001W, strain rrp6, stronger effect = lower value 1.04 | locus YOR070C, strain gyp1, stronger effect = lower value 1.01 | locus YOR080W, strain dia2, stronger effect = lower value 1.02 | locus YOR083W, strain WHI5, stronger effect = lower value 1.01 | locus YOR106W, strain vam3, stronger effect = lower value 1.04 | locus YOR265W, strain rbl2, stronger effect = lower value 1.03 | locus YOR270C, strain vph1, stronger effect = lower value 1.08 | locus YOR290C, strain snf2, stronger effect = lower value 1.04 | locus YPL051W, strain arl3, stronger effect = lower value 1.04 | locus YPL078C, strain atp4, stronger effect = lower value 1.02 | locus YPL106C, strain sse1, stronger effect = lower value 1.02 | locus YPL240C, strain hsp82, stronger effect = lower value 1.02
